Values joined by “and” are separate entries in the source; they are usually repeats but may differ in a detail not shown here. Identical values can stand only once. Inconclusive results are not listed. Active and inactive are the calls of the source. Unless noted, calls follow the shape of the dose curve; as a rule, active = well fitted curve in the direction sought with a large enough effect; inconclusive = small, poorly fitted or top-dose-only effect, or another doubt; inactive = no such curve, though single readings can be large; an effect the other way counts as inactive or inconclusive.
Legend:
[1] = target: Cytochrome P450 2D6 (Homo sapiens) (UniProt P10635); experiment: qHTS Assay for Inhibitors and Substrates of Cytochrome P450 2D6 (AID 891); also: nearly all actives have a fitted effect of over 60% in size; also: potency is read from the fitted curve at half-maximal effect
In short: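 Luminescent read-out of luciferin formed by 5 nM human CYP2D6 demethylating 30 uM Luciferin-ME EGE (Km level) over 60 min at room temperature after NADPH regeneration addition. Data normalized to full inhibition by 1.43 uM quinidine.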

[2] = target: Glucocorticoid receptor (Homo sapiens) (UniProt P04150); experiment: qHTS assay for small molecule antagonists of glucocorticoid receptor signaling (AID 588533; active = well fitted inhibition curve with a large enough effect in the signal ratio, with a control signal flat, not every such curve was filed as active; the % refers to the signal ratio;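 also: cells stimulated with 2 nM dexamethasone as agonist; % is scaled to controls: 0 for no effect and ±100 for the full control effect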)
In short: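 Antagonist-mode qHTS: compound titrations added to GRE-bla HeLa cells, then dexamethasone 2 nM final; 18 h, 37 C. CCF4 FRET fluorescence normalized to dexamethasone and DMSO; IC50 from Hill fit.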

[3] = target: Thyroid hormone receptor beta (Homo sapiens) (UniProt P10828); experiment: qHTS assay for small molecule agonists of thyroid hormone receptor beta signaling (AID 588545; calls by dose curve;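 also: 0% = DMSO only and 100% = 10 nM T3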)
In short: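 TR-UAS-bla GripTite HEK 293 cells (2500/well, medium with 2% charcoal/dextran FBS) were treated in agonist mode for 18 h at 37 C, titrated. Beta-lactamase was read by CCF4 ratio after 2 h; normalized to 10 nM T3 (100%) and DMSO, Hill-fitted for EC50 and efficacy.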

[4] = qHTS assay for small molecule agonists of the antioxidant response element (ARE) signaling pathway measured by Nrf2-dependant transcriptional activity (AID 720636; active = well fitted curve in the direction sought with a large enough effect in the repeat runs; an effect the other way counts as inactive or inconclusive;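 also: HepG2 cells with an ARE-driven luciferase reporter; % of control where 0% means no effect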)
In short: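 ONE-Glo luminescence, read 30 min after reagent addition at room temperature, reflected ARE reporter activity in HepG2 cells that had been incubated with compound for 16 hr at 37 C in 1% dialyzed FBS.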

[5] = target: Nuclear receptor subfamily 1 group I member 2 (Rattus norvegicus) (UniProt Q9R1A7); experiment: qHTS assay for small molecule activators of the rat pregnane X receptor (rPXR) signaling pathway (AID 651751; call rule not given here; also: 0% is about no effect); settings: rPXR reporter cells, luciferase (One-Glo), 24 h
[6] = qHTS assay for small molecule activators of the human pregnane X receptor (PXR) signaling pathway (AID 720659; call rule not given here; also: 0% is about no effect)
[7] = Cell Viability - Jurkat (AID 426;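 active = dose-dependent loss of cell ATP signal giving a full or clear fitted curve, ranked by lower potency value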;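 also: potency is read from the fitted curve at half-maximal effect; cells exposed to compound for 40 hours at 37 °C before ATP read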); settings: qHTS
In short: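 Cytotoxicity taken as drop in cellular ATP (CellTiter-Glo luminescence, 20 min room temperature) after 40 hr, 37C treatment of 5000 Jurkat Clone E6-1 cells per well; concentration-response fitted with Hill equation for AC50.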

[8] = Cell Viability - H-4-II-E (AID 543);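 also: cells exposed to compound for 40 hours; % is scaled to controls: 0 for no effect and ±100 for the full control effect; nearly all actives have a fitted effect of over 35% in size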
In short: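 CellTiter-Glo luminescence (intracellular ATP) measured after 40 h compound exposure at 37 °C in H-4-II-E rat hepatoma cells seeded at 1500/well. Values are AC50s fitted with the standard Hill equation.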

[9] = Cell Viability - LYMP2-002 (AID 977);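 also: series mostly up to about 92 µM; plate controls were DMSO only for no effect and 92 µM tetraoctylammonium bromide for full effect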
In short: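 Human lymphoblastoid cells, 2500/well, complete medium; 5 h 37 C settle; compound 24 h 37 C; CellTiter-Glo, 30 min RT; luminescence. Decrease in ATP = cytotoxicity; AC50 via Hill equation.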

[10] = Cell Viability - LYMP2-006 (AID 978); also: series mostly up to about 92 µM; % is scaled to controls: 0 for no effect and ±100 for the full control effect; nearly all actives have a fitted effect of over 60% in size
In short: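 Potency values are Hill-fit AC50s for decreases in intracellular ATP (CellTiter-Glo luminescence). LYMP2-006 lymphoblastoid cells, 2500 per well, were exposed to compound in complete culture medium for 24 hr at 37 C.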

[11] = Cell Viability - LYMP2-010 (AID 981); also: % is scaled to controls: 0 for no effect and ±100 for the full control effect; nearly all actives have a fitted effect of over 55% in size
In short: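 CellTiter-Glo ATP luminescence measured cytotoxicity after 24 h compound exposure at 37 C. LYMP2-010 cells were seeded at 2500/well, with tetraoctylammonium bromide as control; concentration-response curves gave AC50 values by the Hill equation.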

[12] = Cell Viability - LYMP2-014 (AID 983);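 also: series mostly up to about 92 µM; plate controls were DMSO only for no effect and 92 µM tetraoctylammonium bromide for full effect; nearly all actives have a fitted effect of over 50% in size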
In short: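 Intracellular ATP loss, read by luciferase luminescence, measures acute cytotoxicity after 24 h compound exposure of lymphoblastoid LYMP2-014 cells (2500/well, 37 C). Concentration-response data fitted to the Hill equation for AC50.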

[13] = Cell Viability - LYMP2-016 (AID 984); also: % is scaled to controls: 0 for no effect and ±100 for the full control effect; nearly all actives have a fitted effect of over 55% in size
In short: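 Cytotoxicity was scored by luminescent ATP content (CellTiter-Glo) after 24 h compound exposure at 37 C of a human lymphoblastoid line at 2500 cells/well. Concentration-response data were fitted to the Hill equation for AC50.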

[14] = Cell Viability - LYMP2-018 (AID 985);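 also: plate controls were DMSO only for no effect and tetraoctylammonium bromide at 92 µM for full effect; nearly all actives have a fitted effect of over 50% in size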
In short: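 Viability read as CellTiter-Glo luminescence (cellular ATP) after 24 hr compound exposure at 37 C of 2500 LYMP2-018 lymphoblastoid cells/well, pre-plated 5 hr. Hill-equation modelling gave AC50.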

[15] = Cell Viability - LYMP2-020 (AID 986);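 also: series mostly up to about 92 µM; plate controls were DMSO only for no effect and tetraoctylammonium bromide at 92 µM for full effect; nearly all actives have a fitted effect of over 55% in size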
In short: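 Cytotoxicity in qHTS format: luminescent ATP readout from CellTiter-Glo after 24 h compound exposure at 37 C in complete medium. LYMP2-020 lymphoblastoid cells were seeded at 2500/well; concentration-response data fitted to the Hill equation for AC50.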

[16] = Cell Viability - LYMP2-022 (AID 987);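 also: 0% = DMSO alone and full effect = tetraoctylammonium bromide at 92 µM; nearly all actives have a fitted effect of over 55% in size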
In short: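 Cytotoxicity read as decreased cellular ATP (CellTiter-Glo luminescence, 30 min room temperature) after 24 hours compound exposure of 2500 lymphoblastoid LYMP2-022 cells/well at 37 C. Concentration-response data fitted with standard Hill equation for AC50.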

[17] = Cell Viability - LYMP2-026 (AID 989); also: % is scaled to controls: 0 for no effect and ±100 for the full control effect; nearly all actives have a fitted effect of over 50% in size
In short: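 Cytotoxicity read as ATP-dependent luminescence (CellTiter-Glo, 30 min room temperature) after 24 h compound treatment at 37 C. LYMP2-026 lymphoblastoid line seeded at 2500 cells/well; AC50 derived by standard Hill equation.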

[18] = Cell Viability - LYMP1-002 - Assay at 24 hr (AID 993); also: % is scaled to controls: 0 for no effect and ±100 for the full control effect
In short: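 qHTS cytotoxicity at 24 h: CellTiter-Glo ATP luminescence in lymphoblastoid line LYMP1-002 incubated with compound at 37 °C. Concentration-response modeled with the Hill equation for AC50; tetraoctylammonium bromide served as positive control.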

[19] = qHTS assay for small molecule disruptors of the mitochondrial membrane potential - 5 hr assay (AID 651755; calls by dose curve; also: % is scaled to controls: 0 for no effect and ±100 for the full control effect; nearly all actives have a fitted effect of over 40% in size)
In short: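 Read-out: ratiometric Mito-MPS fluorescence, green monomer (ex 490/em 535) vs red mitochondrial aggregate (ex 540/em 590). HepG2 cells treated 5 hr at 37C before 30 min dye loading.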

[20] = target: Nuclear receptor ROR-gamma (Homo sapiens) (UniProt P51449); experiment: qHTS assay for small molecule antagonists of the retinoid-related orphan receptor gamma (ROR-gamma) signaling pathway (AID 651802);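 also: CHO cells with doxycycline-induced ROR-gamma expression; luciferase reporter luminescence driven by ROR response element; series mostly up to about 92 µM; % is scaled to controls: 0 for no effect and ±100 for the full control effect; nearly all actives have a fitted effect of over 60% in size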
In short: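 Luminescence (One-Glo, 30 min RT) measured 16 h after compound addition and doxycycline induction at 37C. Reporter: RORE-luciferase under TET-inducible ROR-gamma in CHO cells.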

Chain of Nuclear receptor ROR-gamma (Homo sapiens) (P51449 whole entry, looked up): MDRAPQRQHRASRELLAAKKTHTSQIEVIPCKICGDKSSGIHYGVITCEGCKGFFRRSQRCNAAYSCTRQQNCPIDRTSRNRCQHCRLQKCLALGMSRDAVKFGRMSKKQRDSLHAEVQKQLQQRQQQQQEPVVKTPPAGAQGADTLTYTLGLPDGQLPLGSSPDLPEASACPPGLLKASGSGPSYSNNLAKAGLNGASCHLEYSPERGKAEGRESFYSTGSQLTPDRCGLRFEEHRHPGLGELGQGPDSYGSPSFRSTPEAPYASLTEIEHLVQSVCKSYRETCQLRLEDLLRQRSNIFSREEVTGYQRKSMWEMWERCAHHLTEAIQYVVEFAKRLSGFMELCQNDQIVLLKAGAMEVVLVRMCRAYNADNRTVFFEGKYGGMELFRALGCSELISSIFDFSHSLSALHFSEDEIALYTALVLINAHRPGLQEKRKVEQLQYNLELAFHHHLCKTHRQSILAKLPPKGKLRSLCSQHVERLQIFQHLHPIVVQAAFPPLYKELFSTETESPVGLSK
Chain of Glucocorticoid receptor (Homo sapiens) (P04150 whole entry, looked up): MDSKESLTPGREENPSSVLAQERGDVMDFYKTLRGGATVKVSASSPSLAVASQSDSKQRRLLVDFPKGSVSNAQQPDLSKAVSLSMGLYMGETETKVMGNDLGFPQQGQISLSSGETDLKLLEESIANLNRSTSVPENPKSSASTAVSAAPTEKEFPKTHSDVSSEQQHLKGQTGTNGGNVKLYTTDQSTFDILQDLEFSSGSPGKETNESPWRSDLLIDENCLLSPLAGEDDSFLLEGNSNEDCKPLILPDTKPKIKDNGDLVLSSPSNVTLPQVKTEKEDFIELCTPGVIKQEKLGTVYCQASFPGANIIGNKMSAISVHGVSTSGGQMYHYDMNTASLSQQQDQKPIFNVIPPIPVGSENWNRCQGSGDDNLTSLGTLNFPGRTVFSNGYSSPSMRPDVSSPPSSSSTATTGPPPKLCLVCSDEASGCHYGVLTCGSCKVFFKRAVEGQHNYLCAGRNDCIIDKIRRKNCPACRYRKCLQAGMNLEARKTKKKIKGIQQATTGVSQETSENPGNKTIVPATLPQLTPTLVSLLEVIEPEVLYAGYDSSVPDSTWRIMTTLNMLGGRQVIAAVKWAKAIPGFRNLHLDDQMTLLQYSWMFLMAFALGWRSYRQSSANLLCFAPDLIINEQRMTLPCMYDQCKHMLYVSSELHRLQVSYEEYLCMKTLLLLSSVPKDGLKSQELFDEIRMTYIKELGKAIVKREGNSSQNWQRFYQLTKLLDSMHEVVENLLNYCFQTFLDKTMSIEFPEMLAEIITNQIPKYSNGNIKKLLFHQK
Chain of Nuclear receptor subfamily 1 group I member 2 (Rattus norvegicus) (Q9R1A7 whole entry, looked up): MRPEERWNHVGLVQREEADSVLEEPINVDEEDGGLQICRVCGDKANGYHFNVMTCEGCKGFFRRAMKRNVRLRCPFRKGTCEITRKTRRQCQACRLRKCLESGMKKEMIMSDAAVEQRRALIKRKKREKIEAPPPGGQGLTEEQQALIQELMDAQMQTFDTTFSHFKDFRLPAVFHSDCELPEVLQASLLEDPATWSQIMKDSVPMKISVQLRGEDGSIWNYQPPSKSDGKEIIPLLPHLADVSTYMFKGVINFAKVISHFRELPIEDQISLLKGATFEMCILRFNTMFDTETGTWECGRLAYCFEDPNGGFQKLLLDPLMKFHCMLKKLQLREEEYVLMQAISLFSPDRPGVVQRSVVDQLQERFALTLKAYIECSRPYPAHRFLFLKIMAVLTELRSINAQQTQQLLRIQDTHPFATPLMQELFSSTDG
Chain of Thyroid hormone receptor beta (Homo sapiens) (P10828 whole entry, looked up): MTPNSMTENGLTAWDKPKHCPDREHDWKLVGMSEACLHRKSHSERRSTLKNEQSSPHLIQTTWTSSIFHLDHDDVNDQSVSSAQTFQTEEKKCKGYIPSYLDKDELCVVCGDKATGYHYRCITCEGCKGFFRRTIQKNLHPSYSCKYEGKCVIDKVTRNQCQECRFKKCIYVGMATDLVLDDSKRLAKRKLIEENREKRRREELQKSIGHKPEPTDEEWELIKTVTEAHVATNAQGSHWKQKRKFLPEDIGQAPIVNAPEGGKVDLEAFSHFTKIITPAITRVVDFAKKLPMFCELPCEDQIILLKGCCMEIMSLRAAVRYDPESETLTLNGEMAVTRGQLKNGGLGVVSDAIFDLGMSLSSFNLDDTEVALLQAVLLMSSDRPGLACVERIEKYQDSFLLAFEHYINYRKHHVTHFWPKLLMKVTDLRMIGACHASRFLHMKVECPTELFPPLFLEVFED
Chain of Cytochrome P450 2D6 (Homo sapiens) (P10635 whole entry, looked up): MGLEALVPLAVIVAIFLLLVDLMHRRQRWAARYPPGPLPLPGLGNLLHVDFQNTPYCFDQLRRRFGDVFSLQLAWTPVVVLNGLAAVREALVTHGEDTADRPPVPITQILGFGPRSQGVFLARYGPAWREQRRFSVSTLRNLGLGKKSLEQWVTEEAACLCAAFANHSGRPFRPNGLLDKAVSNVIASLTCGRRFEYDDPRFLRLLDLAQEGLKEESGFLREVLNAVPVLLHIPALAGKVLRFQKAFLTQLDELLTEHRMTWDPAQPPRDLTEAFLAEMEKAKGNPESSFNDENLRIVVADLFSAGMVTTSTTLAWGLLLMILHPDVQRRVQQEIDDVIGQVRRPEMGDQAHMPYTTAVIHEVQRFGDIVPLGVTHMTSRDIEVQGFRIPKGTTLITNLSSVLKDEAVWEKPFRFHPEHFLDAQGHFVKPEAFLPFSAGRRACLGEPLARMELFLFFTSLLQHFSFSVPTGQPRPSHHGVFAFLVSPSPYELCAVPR

COc1ccc2[nH]cc(CCNc3ncncc3-c3ccccc3C)c2c1
active: Potency [1] 1.26 µM

CN(C)c1ccc(-c2cc(N(C)Cc3ccco3)ncn2)cc1
active: Potency [1] 7.94 µM

CN(Cc1ccco1)c1nc(-c2ccccc2C(F)(F)F)nc2ccccc12
active: Potency [1] 7.94 µM

COc1ccc2[nH]cc(CCNc3ncnc4ccc(-c5ccoc5)cc34)c2c1
active: Potency [1] 5.01 µM

Cc1nc2cnc(N3CCN(C)CC3)nc2n(CCc2ccccc2)c1=O
active: Potency [1] 2.51 µM

CN(C)c1ccc(-c2nccc(NCc3cccs3)n2)cc1
active: Potency [1] 0.126 µM

C=CC(C)(CCC=C(C)C)OC(C)=O (stereo not given)
inactive: Potency [2] | outcome [3] | Potency [4] | max response [5] 1.82% | outcome [6]

COc1ccc(/C=C/c2cc(OC)cc(=O)o2)cc1
inactive: Potency [7] > 92 µM | Potency [8] | Potency [9] | Potency [10] | Potency [11] | Potency [12] | Potency [13] | Potency [14] | Potency [15] | Potency [16] | Potency [17] | Potency [18] | outcome [3] | Potency [19] | Potency [20]

CCCCCCCCCCCCCC(=O)O
inactive: Potency [7] > 92 µM | Potency [8] | Potency [9] | Potency [10] | Potency [11] | Potency [12] | Potency [13] | Potency [14] | Potency [15] | Potency [16] | Potency [17] | Potency [18] | Potency [2] | outcome [3] | Potency [19] | Potency [20] | Potency [4] | max response [5] -0.081% and -5.28% | outcome [6]

C=C(C)C1CC=C(C)C(O)C1 (stereo not given)
inactive: Potency [7] > 92 µM | Potency [8] | Potency [9] | Potency [10] | Potency [11] | Potency [12] | Potency [13] | Potency [14] | Potency [15] | Potency [16] | Potency [17] | Potency [18] | Potency [2] | outcome [3] | Potency [19] | Potency [20] | Potency [4] | max response [5] 2.42% | outcome [6]

O=c1cc(-c2ccc(O)c(O)c2)oc2cc(O[C@@H]3O[C@@H](CO)[C@@H](O)[C@@H](O)[C@H]3O)cc(O)c12
inactive: Potency [1]

C=CCc1ccc(OC)c(OC)c1
inactive: Potency [7] > 92 µM | Potency [8] | Potency [9] | Potency [10] | Potency [11] | Potency [12] | Potency [13] | Potency [14] | Potency [15] | Potency [16] | Potency [17] | Potency [18] | Potency [2] | outcome [3] | Potency [19] | Potency [20] | Potency [4] | max response [5] -0.697% and 1.19% | outcome [6]

C=CC(=C)CCC=C(C)C
inactive: Potency [7] > 92 µM | Potency [8] | Potency [9] | Potency [10] | Potency [11] | Potency [12] | Potency [13] | Potency [14] | Potency [15] | Potency [16] | Potency [17] | Potency [18] | Potency [2] | Potency [19] | Potency [20] | Potency [4] | max response [5] 2.22% | outcome [6]

COc1cc(/C=C/c2ccccc2)oc(=O)c1
inactive: Potency [7] > 92 µM | Potency [9] | Potency [10] | Potency [11] | Potency [12] | Potency [13] | Potency [14] | Potency [15] | Potency [16] | Potency [17] | Potency [18] | Potency [2] | outcome [3] | Potency [19] | Potency [20]

O=C(O)c1ccccc1
inactive: Potency [7] > 92 µM | Potency [8] | Potency [9] | Potency [10] | Potency [11] | Potency [12] | Potency [13] | Potency [14] | Potency [15] | Potency [16] | Potency [17] | Potency [18] | Potency [19] | Potency [20] | Potency [4] | max response [5] -2.75% | outcome [6]

CC1=C2[C@H](/C=C(\C)C(=O)O)CC[C@@H](C)[C@H]2CC1
inactive: Potency [8] | Potency [9] | Potency [10] | Potency [11] | Potency [12] | Potency [13] | Potency [14] | Potency [15] | Potency [16] | Potency [17] | Potency [18] | Potency [2] | outcome [3] | Potency [4] | max response [5] -3.01% | outcome [6]
